Bioassay records: PubChem BioAssay, National Center for Advancing Translational Sciences (NCATS)
This is a sample that favours compounds with a hit; in the whole collection about 10% have one here.
3T3 cytotox – NIH 3T3 cell cytotoxicity. NIH 3T3 viability, CellTiter-Glo ATP luminescence, 48-72 h. Potency, µM (top dose mostly 96.7 µM), for inactives: at the top dose activity change, negative = cytotoxicity, hits mostly inhibitors. hit rate 4.3% among 94,000; further: nearly all actives have a fitted effect of over 55% in size
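Luminescent ATP readout (CellTiter-Glo, 10 min RT) after 48 or 72 hr compound exposure of NIH 3T3 cells seeded at 400 cells/well in 1536-well format; quantitative HTS.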
hNpr1 antagonist – blocks ANP-stimulated signaling of human Npr1 receptor; P16066; HEK293 hNpr1 GloSensor cGMP, ANP-stimulated luminescence; Potency, µM (series often up to 46.3 µM), for the others: at the highest dose activity change, negative = inhibition, usual class: inhibitors; hit rate 1.6% among 76,000; calls by dose curve; further: nearly all actives have a fitted effect of over 60% in size
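HEK293 cells stably expressing human Npr1 and cGMP GloSensor pGS-40F, loaded 2 h with 2% GloSensor reagent, given compound 30 min at room temperature. Luminescence read before and 20 min after 0.1 nM hNppA.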
Luciferase inh – inhibitors of firefly (Photinus pyralis) luciferase. Potency, µM (top dose mostly 115 µM), usual class: inhibitors. AID 1347043. P08659. purified P. pyralis luciferase, luminescence, biochemical. hit rate 2.5% among 76,000; further: nearly all actives have a fitted effect of over 65% in size
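FLuc 10nM, D-luciferin 10uM, ATP 10uM, Mg acetate 10mM, Tris acetate pH 7.5, Tween/BSA; cpd qHTS; enzyme added last; CCD luminescence.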
HEK293 tox – kills HEK 293 cells; AID 1345083; HEK 293 viability, ATP luminescence (CellTiter-Glo), 48-72 h; Potency, µM (series often up to 115 µM), without a hit: top-dose activity change, negative = cytotoxicity, usual class: inhibitors; hit rate 6.6% among 94,000; further: nearly all actives have a fitted effect of over 60% in size
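HEK 293 cells seeded at 250 cells/well were exposed to compound for 48 or 72 hr at 37 degree Celsius. Viability taken as ATP content by CellTiter-Glo luminescence.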
GPT2 inhibitor – blocks human glutamate pyruvate transaminase 2; Potency, µM (highest dose often 57.7 µM), for inactives: top-dose activity change, negative = inhibition, actives largely listed as inhibitors; Recombinant GPT2, coupled pyruvate oxidase/HRP Amplex Red fluorescence; hit rate 0.25% among 100,000; AID 1671188; further: nearly all actives have a fitted effect of over 60% in size
Target sequence (Q8TD30 whole entry, looked up): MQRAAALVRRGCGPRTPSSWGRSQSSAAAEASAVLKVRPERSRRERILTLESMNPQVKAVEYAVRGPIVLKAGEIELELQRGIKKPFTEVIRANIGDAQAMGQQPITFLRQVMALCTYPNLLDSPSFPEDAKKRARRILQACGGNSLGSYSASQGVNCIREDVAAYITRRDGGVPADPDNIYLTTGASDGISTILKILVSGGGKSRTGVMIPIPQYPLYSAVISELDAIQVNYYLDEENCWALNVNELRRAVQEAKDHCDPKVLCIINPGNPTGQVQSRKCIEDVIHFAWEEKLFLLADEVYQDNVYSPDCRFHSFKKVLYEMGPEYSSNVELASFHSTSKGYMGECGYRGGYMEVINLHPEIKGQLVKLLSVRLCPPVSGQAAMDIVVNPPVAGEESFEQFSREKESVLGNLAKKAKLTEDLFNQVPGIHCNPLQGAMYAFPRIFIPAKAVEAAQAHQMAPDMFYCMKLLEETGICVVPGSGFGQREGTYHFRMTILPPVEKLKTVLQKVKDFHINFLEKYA
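Fluorescence of coupled pyruvate oxidase/HRP/Amplex Red system (50uM Amplex, 30 min, dark) reports pyruvate formed by GPT2. Enzyme reaction: 10ng/uL GPT2, 2mM L-alanine, 250uM a-KG, 30 min room temperature, pH 7.5; 50uM AOA control.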
Active calls of the source: *; i = inactive; u = inconclusive; x = not tested or not shown; [ ] = another dose, or the depositor's remark. Unless noted, the call rests on the fitted dose curve; in most records, active means well fitted curve in the direction sought with a large enough effect; inconclusive means small, poorly fitted or top-dose-only effect, or another doubt; inactive means no such curve, though single readings can be large; an effect the other way counts as inactive or inconclusive. On the % scale 0 is the no-effect control and ±100 the full control effect; potency means the concentration at half of the fitted maximal effect.

SMILES | 3T3 cytotox | hNpr1 antagonist | Luciferase inh | HEK293 tox | GPT2 inhibitor
CC1Oc2ccc(NC(=O)c3ccc([N+](=O)[O-])cc3)cc2CN(Cc2ccccc2F)C1=O (centres undefined) | u | -13.0% | i | 31.6µM* | i
O=C(NCCc1cnc[nH]1)C1CC(=O)N(c2n[nH]c3ccccc23)C1 (centres undefined) | i | 0.6% | i | 3.5% | -3.5%
O=C(c1ccco1)N1CC(Oc2ccccc2-c2nc(-c3ccccc3)no2)C1 | 31.6µM* | -21.5% | u | 25.1µM* | i
O=C(O)C[C@@H]1CCN(C(=O)Cc2cccs2)C[C@@H]1CCN1CCN(c2ccc(F)cc2)CC1 | 0.7% | 1.4% | i | i | 1.4%
Cc1ccc(CN2CCC3(CC2)COCCN3C(=O)OCc2ccccc2)o1 | 44.7µM* | 1.1%[70.6 µM] | i | 28.2µM* | i
Cc1cc(Cn2cc3c4c(cccc42)[C@H](CC(C)C)N[C@H](C(=O)NC(C)C)C3)no1 | 50.1µM* | -5.3%[70.6 µM] | i | 44.7µM* | 0.1%[88.5 µM]
CN(C)CCNC(=O)c1nc(-c2cccc(N3CCOCC3)c2)cc2c1ccn2C | u | 3.0%[70.6 µM] | i | u | 0.8%[88.5 µM]
O=C1NCc2ccccc2CC12CCN(Cc1ccc(Oc3ccccc3)cc1)C2 (centres undefined) | 31.6µM* | x | x | u | -4.8%
CN(C)c1ccc(CN2CCC3(CC2)CC(=O)c2ccccc2O3)cc1 | -5.5% | 13.1% | i | -6.6% | i
COC(=O)c1cn([C@H]2CO[C@H]3[C@@H]2OC[C@@H]3NC(=O)c2ccc(C)cc2)nn1 | i | -2.2%[70.6 µM] | i | -2.2%[172 µM] | -15.8%[88.5 µM]
Cc1cc2cc(-c3c(C)noc3C)nc(NCc3ccccc3)c2o1 | -30.3%[138 µM] | -1.6%[70.6 µM] | i | u | -3.0%[88.5 µM]
COc1ccccc1CN1CCC2(CC1)COCCN2C(=O)OCc1ccccc1 | u | -14.8%[70.6 µM] | i | u | -16.1%[88.5 µM]
COCCn1ccc2c(C3=CCOCC3)nc(-c3cccc(C(N)=O)c3)cc21 | 25.1µM* | -2.8%[70.6 µM] | i | u | u
O=S(=O)(CCNc1cc(C2CC(O)C2)ncn1)c1ccc(F)cc1 (centres undefined) | 4.7% | -3.4% | i | i | -8.9%
CCCCCN1CCC2(CC1)Cc1ccccc1CNC2=O | -8.1%[138 µM] | x | x | -7.0%[172 µM] | u
Cc1ccc(C(=O)N2CC(c3noc(COc4ccccc4C)n3)C2)cn1 | -10.3% | -2.9% | i | -18.5% | -10.6%
C=CCc1ccccc1OCCN(C)Cc1ccc(S(C)(=O)=O)cc1 | u | -12.7% | i | 39.8µM* | 0.4%
CC1=C[C@@H](CNS(=O)(=O)c2ccccc2)[C@H](C(C)C)C[C@H]1Cc1nnc(-c2ccncc2)o1 | 20µM* | u | i | 25.1µM* | -0.4%
O=C(C1CCN(Cc2ccccc2-c2cccnc2)CC1)N1CCC(c2ccccc2)CC1 | 44.7µM* | x | x | 35.5µM* | -3.8%
COCCNC(=O)c1nc(-c2ccc(OC)cc2)c2ccccn12 | u | x | x | u | i
O=C(NC1CC1)c1nc(-c2cccc(C(F)(F)F)c2)c2cnccn12 | -24.2% | -5.0% | i | 79.4µM* | i
CC(C)c1ccc(NC(=O)c2ccc3c(c2)N(C)C2CCCN2C3=O)cc1 (centres undefined) | u | -15.1% | 15.8µM* | 44.7µM* | i
CCCC(C)C(=O)N1CCn2nc(C(=O)Nc3ccccc3)cc2C1 (centres undefined) | -17.9% | -22.7% | i | 35.5µM* | -15.1%[11.5 µM]
Cc1nn(-c2ccccc2)c2c1C(C(C)C)N(C1CN([S+](=O)([O-])c3ccccc3)C1)C2=O (centres undefined) | -18.7% | x | x | u | x
COc1ccc(CN2CCOc3nc(-c4ccc(C(=O)N(C)C)cc4)ncc3C2=O)cc1 | -11.1%[138 µM] | -17.6%[70.6 µM] | u | u | 0.7%[88.5 µM]
SMILES | 3T3 cytotox | hNpr1 antagonist | Luciferase inh | HEK293 tox | GPT2 inhibitor
Cn1cccc1C(=O)N[C@H]1CCN2C(=O)c3cc(Br)ccc3NC(=O)[C@@H]2C1 | 0.7%[174 µM] | -9.4%[70.6 µM] | i | -8.0%[172 µM] | 3.2%[88.5 µM]
COc1ccccc1CC(=O)N1CCCc2ncc(C(=O)Nc3cccc(C(F)(F)F)c3)cc21 | u | -12.7% | i | 50.1µM* | u
CCCC(=O)Nc1ccc2c(N3CCOCC3)ncnc2c1 | u | 4.0% | i | -13.9% | -0.1%
Cc1cc(OCCCS(C)(=O)=O)cc(C)c1-c1cccc(COc2ccc3c(c2)OCC3CC(=O)O)c1 (centres undefined) | x | x | x | x | i
COc1ccccc1Nc1cnc2ccc(-c3ccc(F)cc3)nn12 | u | -9.7%[70.6 µM] | i | 70.8µM* | 4.3%[88.5 µM]
COc1ccc(S(=O)(=O)NC[C@H]2COCc3nc4ccc(C)cc4n32)cc1 | 89.1µM* | u | i | u | -1.6%[88.5 µM]
O=C(NCc1ccccc1)c1cn2cc(-c3ccccc3)sc2n1 | -31.7%[138 µM] | x | x | -17.7%[172 µM] | i
COCCOc1ccc(-c2noc([C@@H]3CCCN3C3CCCCC3)n2)cn1 | -9.3%[174 µM] | 1.0%[70.6 µM] | i | 100µM* | -0.7%[88.5 µM]
CN1CCC(C(=O)N2Cc3ccccc3CC3(CCCCN3CC3CCNCC3)C2)CC1 (centres undefined) | -11.2% | x | x | -10.7% | i
CCc1cccc2c(C(CC(=O)NCCc3ccc(OC)c(OC)c3)c3ccccc3OC)c[nH]c12 (centres undefined) | u | -13.9% | i | 35.5µM* | -10.3%
COc1ccc(CCN2CCN(CCCc3ccccc3)CC2)cc1OC | x | x | x | x | 1.1%
CC1=C[C@@H](CN2C(=O)c3ccccc3C2=O)[C@H](C(C)C)C[C@H]1Cc1nc2ccccc2[nH]1 | 25.1µM* | u | i | 31.6µM* | -15.4%[88.5 µM]
Fc1ccc(CN2CCOC[C@H]2c2ncc(-c3cccc(Cl)c3)[nH]2)cc1 | 70.8µM* | u | i | u | -19.7%[88.5 µM]
COc1ccccc1-c1cccc(CN2CCCC(C(=O)NC3CCOC3)C2)c1 (centres undefined) | u | x | x | u | i
CC1(c2ccccc2)N(Cc2ncccn2)C(=O)OC12CCN(C(=O)Cc1ccc3c(c1)OCO3)CC2 (centres undefined) | 39.8µM* | -4.2% | i | -18.5% | i
COc1ccc(-c2cc(C[C@@H]3CC[C@H](O)[C@@H](CNCc4cccc(Cl)c4)O3)no2)cc1 | u | u | 50.1µM* | 28.2µM* | u
O=[S+]([O-])(c1ccccc1)N1CCN(Cc2ccccc2-c2ccccc2F)CC1 | u | x | x | 22.4µM* | i
O=C(C[C@@H]1C[C@H]2O[C@H](CNC3CCC3)[C@@H](O)[C@H]2O1)N1CCOCC1 | -11.6%[174 µM] | 9.6%[70.6 µM] | i | 0.3%[172 µM] | -10.3%[88.5 µM]
O=C(c1cc(COc2c(F)cccc2F)on1)N1CCCCC1CCc1ccccc1 (centres undefined) | -24.6% | -4.9% | i | -16.4% | 3.9%
Cc1cccc(-c2noc(-c3nc(C)no3)n2)c1 | -12.5% | -3.3% | 25.1µM* | -18.7% | u
